Measured values taken from PubChem BioAssay (NCATS).
Results filed as inconclusive are left out. Unmarked numbers belong to inactive results. Calls follow the shape of the dose curve; as a rule, active = well fitted curve in the direction sought with a large enough effect; inconclusive = small, poorly fitted or top-dose-only effect, or another doubt; inactive = no such curve, though single readings can be large or run the other way.

Test: Dual reporter qHTS for antagonist of Pregnane X Receptor (hPXR) against the NCATS DSHEA and TCM libraries: Fluorescence Readout (AID 1920061); also: 0% is about no effect
Conditions: PXR dual reporter cells, antagonist mode; series mostly up to 40 µM; activity change, negative = inhibition: at the top concentration
Source text: Assay Development and Screening Technology Laboratory (ADST)
National Center for Advancing Translational Sciences (NCATS), Rockville, MD
National Institute of Health (NIH), Bethesda, Maryland
Dietary Supplements and Natural Products have minor oversight of their safety and efficacy. We assembled a collection of Dietary Supplements and Natural Products (DSNP) as well as Traditional Chinese Medicinal (TCM) Plant extracts, which were screened against an in vitro panel of assays, including a liver cytochrome p450 enzyme panel, CAR/PXR signaling pathways, and P-gp transporter assays, to assess their activity. This pipeline facilitated the interrogation of Natural Product-Drug Interaction (NaPDI) through prominent metabolizing pathways. In addition, we compared the activity profiles of the DSNP/TCM substances with those of an approved drug collection. Many of the approved drugs have well-annotated mechanisms of action (MOA) while the MOAs for most of the DSNP and TCM samples remain unknown. Based on the premise that compounds with similar activity profiles tend to share similar targets or MOA, we clustered the library activity profiles to identify overlap with the NCATS Pharmaceutical Collection to predict the MOAs of the DSNP/TCM substances. Overall, we highlight four significant bioactivity profiles (measured by p-values) as examples of this prediction. To assess broad cytotoxicity, we employed screening against a HepG2 cell line. In addition, transporter-mediated drug interactions are utilized in the characterization of DDIs using a P-glycoprotein (P-gp) assays. To profile potential P-gp activity, a differential cell viability was measured against two cell lines: a parental KB-3-1 human cervical adenocarcinoma cell line and the drug-resistant subline KB-8-5-11 that overexpresses P-gp.
To this end, we profiled both collections for potential CAR and/or PXR activity, employing a previously published 1536-well qHTS assay.
[1] Lee TD, et al. A High-Throughput Screen of a Library of Therapeutics Identifies Cytotoxic Substrates of P-glycoprotein. Mol Pharmacol. Nov 2019;96(5):629-640. doi:10.1124/mol.119.115964
For PXR luciferase reporter gene assays, we used hPXR-LucHepG2cells provided by Dr. Taosheng Chen (Department of Chemical Biology and Therapeutics, St. Jude Children's Research Hospital). Cells were cultured in EMEM supplemented with 10% fetal bovine serum, 100U/mL penicillin and 100ug/mL streptomycin, and 500ug/mL of geneticin.
PROTOCOL TABLE (as described by Inglese J, Shamu CE and Guy RK. 2007)
SEQUENCE No. (e.g., 1, 2, 3, etc.); PARAMETER (e.g., Cells, Incubation, Reagent, etc.); VALUE; DESCRIPTION.
1; Cells; 5 uL; hPXR-LucHepG2; white solid-bottom Greiner plate.
2; Incubation; 5h; 37C, 95% humidity, 5% CO2
3; Compounds and control; 23 nL; Kalypsis pintool (Wako USA).
4; Reagent; 1uL; rifampicin (RIF) in the antagonist mode.
6; Reagent; 1 uL; CellTiter-Fluor detection reagent.
7; Incubation; 1 hr; 37C, 5% CO2.
8; Read; Fluorescence; ViewLux plate reader.
9; Reagent; 4 uL; ONE-Glo Luciferase detection reagent.
10; Incubation; 30 min; room temperature.
11; Read; Luminescence; ViewLux plate reader.
NOTES (numbers refer to Sequence numbers above)
1. Briefly, 5uL of hPXR-LucHepG2 cells in phenol red-free DMEM containing 5% charcoal-stripped FBS, 1 mM sodium pyruvate (Invitrogen), 2 mM L-glutamine (Invitrogen), and 100 U/mL penicillin and 100ug/mL streptomycin were dispensed using a BioRAPTR FRD at 4 x 10^5cells/mL (2000cells/well) in tissue culture-treated 1536-well white assay plates (GreinerBio-One).
2. Plates were incubated for 5h at 37C, 95% humidity, and 5% CO2 to allow for cell attachment.
3. Compounds (final concentration for most substances ranged from 15.6 nM to 45.9uM), positive SPA70 (final concentration range of 2.8 nM to 92uM for the antagonist mode), and cytotoxicity control tetraoctyl ammonium bromide (final concentration of 92uM) were transferred (23 nL) via pintool (Wako Automation).
4-5. […]

SMILES | activity change, negative = inhibition
COc1ccc(C(=O)O)cc1 | 7.83% [at 68.2 µM]
Cc1ccc(C(C)C)cc1 | -13.4% [at 68.2 µM]
C=C1C[C@]23CC[C@H]4[C@@](C)(CCC[C@@]4(C)C(=O)O)[C@@H]2CC[C@@]1(O[C@@H]1O[C@H](CO)[C@@H](O)[C@H](O)[C@H]1O[C@@H]1O[C@H](CO)[C@@H](O)[C@H](O)[C@H]1O)C3 | 6.51%
O=C(/C=C/c1ccc(O)c(O)c1)OC1[C@H](O)CC(O)(C(=O)O)C[C@@H]1O (stereo not given in full) | -9.34%
CN(CC(=O)O)C(=N)N | 5.57% [at 121 µM]
C=C(C)[C@H]1CC=C(CO)CC1 | 8.68%
CC/C=C\C/C=C\C/C=C\C/C=C\CCCCC(=O)O | -0.29% [at 5 µM]
C=C1C[C@@]23CC[C@H]4[C@@](C)(CCC[C@@]4(C)C(=O)O[C@@H]4O[C@H](CO)[C@@H](O)[C@H](O)[C@H]4O[C@@H]4O[C@H](CO)[C@@H](O)[C@H](O)[C@H]4O)[C@@H]2CC[C@]1(O[C@@H]1O[C@H](CO)[C@@H](O)[C@H](O)[C@H]1O[C@@H]1O[C@H](CO)[C@@H](O)[C@H](O)[C@H]1O)C3 | 15.7%
C=C/C(C)=C/C/C=C(\C)CCC=C(C)C | 2.49% [at 68.2 µM]
CC(=O)OC/C=C/c1ccccc1 | 9.85% [at 68.2 µM]
CC1=C2[C@H](/C=C(\C)C(=O)O)CC[C@@H](C)[C@H]2CC1 | 2.07%
CC1(C)C2CCC1(C)C(O)C2 (stereo not given) | 7.35%
CCCCCCCCC[C@@H](O)CC(=O)CCc1ccc(O)c(OC)c1 | -5.39%
CC(C)=CCC[C@](C)(O[C@@H]1O[C@H](CO)[C@@H](O)[C@H](O)[C@H]1O)[C@H]1CC[C@]2(C)[C@@H]1[C@H](O)C[C@@H]1[C@@]3(C)CC[C@H](O)C(C)(C)[C@@H]3[C@@H](O[C@@H]3O[C@H](CO)[C@@H](O)[C@H](O)[C@H]3O[C@@H]3O[C@@H](C)[C@H](O)[C@@H](O)[C@H]3O)C[C@]12C | 5.48%
CC(C)=CCC[C@](C)(OC1OC(COC2OCC(O)C(O)C2O)C(O)C(O)C1O)[C@H]1CC[C@]2(C)[C@@H]1[C@H](O)C[C@@H]1[C@@]3(C)CC[C@H](OC4OC(CO)C(O)C(O)C4OC4OC(CO)C(O)C(O)C4O)C(C)(C)[C@@H]3CC[C@]12C (stereo not given in full) | 14%
O=C(/C=C/c1ccc(O)c(O)c1)O[C@@H]1CC(C(=O)O)=C[C@@H](O)[C@H]1O | 9.24%
COc1ccccc1/C=C/C=O | 6.69% [at 68.2 µM]
C=CC(C)(CCC=C(C)C)OC(C)=O (stereo not given) | 4.62% [at 68.2 µM]
CCCCCCCCCC=O | 16% [at 68.2 µM]
COc1cc(-c2oc3cc(O)cc(O)c3c(=O)c2O)ccc1O | -6.11%

SMILES | activity change, negative = inhibition
C=C(C)C(CC=C(C)C)CC12CC(CC=C(C)C)C(C)(C)C(CC=C(C)C)(C(=O)/C(=C(\O)c3ccc(O)c(O)c3)C1=O)C2=O (stereo not given) | -29.3%
CC(C)(O)[C@@H]1CC[C@](C)([C@@H]2[C@H](O)C[C@]3(C)C4C[C@@H](O[C@H]5O[C@@H](CO)[C@H](O)[C@@H](O)[C@@H]5O)C5C(C)(C)[C@H](O[C@H]6OC[C@H](O)[C@@H](O)[C@@H]6O)CC[C@]56CC46CC[C@@]23C)O1 (stereo not given in full) | 8.35%
O=C(/C=C/c1ccc(O)c(O)c1)O[C@@H]1CC(O)(C(=O)O)C[C@@H](OC(=O)/C=C/c2ccc(O)c(O)c2)C1O (stereo not given in full) | -1.04%
CCCCCCCC/C=C/CCCCCCCCCC(=O)O | 1.4%
O=C(OC[C@H]1O[C@@H](OC(=O)c2cc(O)c(O)c(O)c2)[C@H](OC(=O)c2cc(O)c(O)c(O)c2)[C@@H](OC(=O)c2cc(O)c(O)c(O)c2)[C@@H]1O)c1cc(O)c(O)c(O)c1 | 10.3% [at 22 µM]
CCCCC/C=C/C(=O)CCc1ccc(O)c(OC)c1 | -15.8%
CC(=O)O[C@@H]1CC[C@@]2(C)[C@@H](CC[C@]3(C)[C@@H]2C(=O)C=C2[C@@H]4[C@@H](C)[C@H](C)CC[C@]4(C)CC[C@]23C)[C@@]1(C)C(=O)O | 26.7%
C=C1CC/C=C(/C)CC[C@@H]2[C@@H]1CC2(C)C | 8.61%
CC1(C)CC[C@]2(C(=O)O)CC[C@]3(C)C(=CCC4[C@@]5(C)CC[C@H](O)[C@@](C)(CO)C5CC[C@]43C)[C@H]2C1 (stereo not given in full) | -15.2%
C[C@@H]1OC(O[C@H]2[C@H](O)[C@@H](O)[C@H](OC[C@H]3O[C@@H](OC(=O)[C@]45CCC(C)(C)C[C@@H]4C4=CCC6[C@@]7(C)CC[C@H](OC8OC[C@H](O)[C@H](O)[C@H]8OC8O[C@@H](C)[C@H](O)[C@@H](O)[C@H]8O)[C@@](C)(CO)C7CC[C@@]6(C)[C@]4(C)CC5)[C@H](O)[C@@H](O)[C@@H]3O)O[C@@H]2CO)[C@H](O)[C@H](O)[C@H]1O (stereo not given in full) | 8.91%
CC[C@H](CC[C@@H](C)[C@H]1CCC2C3CCC4C[C@@H](O)CC[C@]4(C)C3CC[C@@]21C)C(C)C (stereo not given in full) | 8.9%
CCCCCC(=O)O | -9.82% [at 68.2 µM]
Oc1cc(O)c2c(c1)O[C@@H](c1cc(O)c(O)c(O)c1)[C@H](O)C2 | -17.1%
CCCCCCCC/C=C\CCCCCCCCCCCC(=O)O | 10.7%
COc1ccc(/C=C/c2cc(OC)cc(=O)o2)cc1 | -7.08%
CC1(C)CC[C@]2(C(=O)O)CC[C@]3(C)C(=CCC4[C@@]5(C)CC[C@@H](O)C(C)(C)C5CC[C@]43C)C2C1 (stereo not given in full) | -27.8%
OCC1=C[C@@H](O)[C@@H]2C=CO[C@@H](OC3O[C@H](CO)[C@@H](O)[C@H](O)[C@H]3O)[C@H]12 (stereo not given in full) | 12.6%
COc1cc(/C=C/c2ccccc2)oc(=O)c1 | 4.61%
C=CC(=C)CCC=C(C)C | 10.6%
O=c1cc(-c2ccc(O)cc2)oc2cc(O[C@@H]3O[C@H](CO)[C@@H](O)[C@H](O)[C@H]3O[C@@H]3OC[C@](O)(CO)[C@H]3O)cc(O)c12 | 1.61%
